For part of these data: Results with a measured potency or affinity are listed apart.

Common to all, as to parameters: scale not given: direction of the effect not stated beside the values
Assay [1] deals with Protein translocase subunit SecA (Escherichia coli (strain K12)) (UniProt P10408). The assay is described as follows: Assay to Identify E. coli SecA ATPase Inhibitors. The assay is classed as functional. Particulars: 30 µM.
In assay [2] the target is T1, Ubiquitin-activating enzyme e1, putative (Leishmania donovani (strain BPK282A1)) (UniProt E9BSI1).
T1 sequence (whole entry): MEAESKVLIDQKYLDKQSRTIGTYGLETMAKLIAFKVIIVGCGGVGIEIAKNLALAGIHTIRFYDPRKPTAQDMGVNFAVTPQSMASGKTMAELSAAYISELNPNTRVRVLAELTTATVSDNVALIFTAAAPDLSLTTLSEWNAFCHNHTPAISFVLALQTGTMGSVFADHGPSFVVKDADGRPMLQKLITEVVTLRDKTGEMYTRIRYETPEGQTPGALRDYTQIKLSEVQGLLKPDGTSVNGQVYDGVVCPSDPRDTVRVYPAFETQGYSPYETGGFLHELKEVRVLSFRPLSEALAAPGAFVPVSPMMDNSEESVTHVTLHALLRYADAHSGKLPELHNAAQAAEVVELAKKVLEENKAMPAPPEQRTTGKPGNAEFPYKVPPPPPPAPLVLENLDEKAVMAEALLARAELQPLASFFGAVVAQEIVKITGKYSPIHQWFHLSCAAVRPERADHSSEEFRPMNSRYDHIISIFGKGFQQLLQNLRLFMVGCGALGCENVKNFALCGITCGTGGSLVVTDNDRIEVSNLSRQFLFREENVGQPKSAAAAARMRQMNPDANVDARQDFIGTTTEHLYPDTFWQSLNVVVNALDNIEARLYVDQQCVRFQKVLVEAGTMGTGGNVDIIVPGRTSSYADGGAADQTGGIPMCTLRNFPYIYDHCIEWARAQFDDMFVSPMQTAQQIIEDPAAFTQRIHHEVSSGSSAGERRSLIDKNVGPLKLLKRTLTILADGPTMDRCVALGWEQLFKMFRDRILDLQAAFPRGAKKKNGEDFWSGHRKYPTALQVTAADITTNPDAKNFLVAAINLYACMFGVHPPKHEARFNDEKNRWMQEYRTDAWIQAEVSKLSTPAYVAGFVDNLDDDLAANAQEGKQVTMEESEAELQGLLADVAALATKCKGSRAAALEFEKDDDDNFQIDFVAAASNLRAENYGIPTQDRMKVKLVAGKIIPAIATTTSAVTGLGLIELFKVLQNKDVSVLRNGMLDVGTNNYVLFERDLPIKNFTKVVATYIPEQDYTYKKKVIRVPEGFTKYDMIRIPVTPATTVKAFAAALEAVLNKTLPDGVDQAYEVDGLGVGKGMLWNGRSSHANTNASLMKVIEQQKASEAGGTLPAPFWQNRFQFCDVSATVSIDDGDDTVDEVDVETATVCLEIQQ
The assay is described as follows: Leishmania donovani Ubiquitin Activating Enzyme (LdE1). The assay is classed as functional. As to conditions: 30 µM.

The target of assay [3] is Sialic acid-binding Ig-like lectin 9 (Homo sapiens) (UniProt Q9Y336). The assay is described as follows: Hs-Siglec9 ALPHAscreen SOP 20170721. As to conditions: 10 µM. (In general: Alpha assays give light when donor and acceptor beads are brought close together.)
Sialic acid-binding Ig-like lectin 9 (Homo sapiens), sequence (Q9Y336 whole entry): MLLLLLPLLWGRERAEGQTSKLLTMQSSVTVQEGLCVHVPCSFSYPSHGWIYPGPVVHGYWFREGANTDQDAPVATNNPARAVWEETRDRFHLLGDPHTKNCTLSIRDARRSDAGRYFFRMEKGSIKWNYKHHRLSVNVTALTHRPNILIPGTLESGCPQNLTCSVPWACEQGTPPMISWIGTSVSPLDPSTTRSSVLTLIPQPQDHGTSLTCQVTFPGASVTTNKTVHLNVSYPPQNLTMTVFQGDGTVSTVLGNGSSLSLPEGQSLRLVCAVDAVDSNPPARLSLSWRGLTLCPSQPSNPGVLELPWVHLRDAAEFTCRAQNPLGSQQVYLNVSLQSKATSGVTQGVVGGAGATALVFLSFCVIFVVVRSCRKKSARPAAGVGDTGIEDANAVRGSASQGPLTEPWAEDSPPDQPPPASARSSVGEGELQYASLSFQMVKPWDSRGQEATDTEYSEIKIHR
In another assay the test system is Trypanosoma cruzi. The assay is described as follows: Trypanosoma cruzi phosphomannomutase and mannose-1-phosphate guanylyltransferase assay. As to conditions: 10 µM. The assay is classed as functional.
In assay [4] the target is T2, Arginase-2, mitochondrial (Homo sapiens) (UniProt P78540).
T2 sequence (whole entry): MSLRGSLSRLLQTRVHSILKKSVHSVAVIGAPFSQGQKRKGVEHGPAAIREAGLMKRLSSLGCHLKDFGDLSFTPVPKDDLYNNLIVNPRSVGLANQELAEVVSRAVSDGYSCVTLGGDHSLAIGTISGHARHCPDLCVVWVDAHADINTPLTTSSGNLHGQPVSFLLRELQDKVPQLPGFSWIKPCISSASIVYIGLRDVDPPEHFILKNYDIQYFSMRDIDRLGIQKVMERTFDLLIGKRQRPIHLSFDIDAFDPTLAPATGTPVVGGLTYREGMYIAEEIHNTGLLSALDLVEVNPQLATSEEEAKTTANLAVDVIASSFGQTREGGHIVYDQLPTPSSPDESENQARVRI
The assay is described as follows: in vitro enzyme assay to detect the production of urea directly proportional to the activity of Arginase II. Note: in the data most compounds retested in dose-response had high values. Particulars: 33.3 µM. The assay is classed as functional.

Assay [5] addresses T3, Proteasome subunit beta (Trypanosoma cruzi) (UniProt O96673).
T3 sequence (whole entry): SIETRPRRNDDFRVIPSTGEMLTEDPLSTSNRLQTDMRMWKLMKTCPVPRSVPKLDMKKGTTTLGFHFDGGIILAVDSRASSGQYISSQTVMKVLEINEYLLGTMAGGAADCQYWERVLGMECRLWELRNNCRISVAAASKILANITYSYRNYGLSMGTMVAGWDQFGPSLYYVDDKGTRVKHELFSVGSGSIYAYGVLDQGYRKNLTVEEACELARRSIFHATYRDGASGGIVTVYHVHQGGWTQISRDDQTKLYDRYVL
The assay is described as follows: Trypanosoma cruzi proteasome chymotrypsin-like activity (TcProtChymo) assay. Note: in the data most compounds retested in dose-response had high values. The assay is classed as functional. Particulars: 9.37 µM.

The species entered for the next assay is Homo sapiens. The assay is described as follows: To identify inhibition of the IFN signalling (Jak-Stat) pathway via expression of an eGFP reporter gene under the control of an IFN-stimulated response element (ISRE) containing MxA promoter. It is filed as functional. As to conditions: 30 µM. For orientation: In a reporter assay the amount or activity of a reporter protein is the signal.

Assay [6] has as its target T4, Tyrosyl-tRNA synthetase, putative (Trypanosoma cruzi (strain CL Brener)) (UniProt Q4DSP6).
T4 sequence (whole entry): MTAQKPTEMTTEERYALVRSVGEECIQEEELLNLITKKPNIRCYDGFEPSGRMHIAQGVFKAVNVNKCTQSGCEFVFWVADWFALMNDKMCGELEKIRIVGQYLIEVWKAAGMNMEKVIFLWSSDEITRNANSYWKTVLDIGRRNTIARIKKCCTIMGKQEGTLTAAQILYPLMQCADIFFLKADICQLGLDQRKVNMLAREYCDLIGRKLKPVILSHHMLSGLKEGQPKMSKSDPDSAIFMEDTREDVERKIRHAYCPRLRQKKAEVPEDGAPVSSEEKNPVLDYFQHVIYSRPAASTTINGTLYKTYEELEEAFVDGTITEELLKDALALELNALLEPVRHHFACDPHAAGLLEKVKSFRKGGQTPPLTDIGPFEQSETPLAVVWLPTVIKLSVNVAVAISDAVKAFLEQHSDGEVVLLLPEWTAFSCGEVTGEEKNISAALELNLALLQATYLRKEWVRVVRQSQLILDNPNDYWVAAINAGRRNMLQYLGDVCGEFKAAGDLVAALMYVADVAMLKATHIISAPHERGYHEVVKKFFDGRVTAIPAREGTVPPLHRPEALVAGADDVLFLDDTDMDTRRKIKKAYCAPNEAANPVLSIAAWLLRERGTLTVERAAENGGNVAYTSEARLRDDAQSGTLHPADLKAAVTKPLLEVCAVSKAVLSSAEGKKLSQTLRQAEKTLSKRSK
The assay is described as follows: Trypanosoma cruzi tyrosyl tRNA synthetase (TcYRS) _High Tyrosine SOP. Note: in the data most compounds retested in dose-response had high values. It is filed as functional. Particulars: 30 µM.

The target of assay [7] is T4, Tyrosyl-tRNA synthetase, putative (Trypanosoma cruzi (strain CL Brener)). The assay is described as follows: Trypanosoma cruzi tyrosyl tRNA synthetase (TcYRS) SOP. The assay is classed as functional. As to conditions: 30 µM.
Assay [8] has as its target Chromo domain-containing protein 1 (Saccharomyces cerevisiae (strain ATCC 204508 / S288c) (Baker's yeast)) (UniProt P32657). The assay is described as follows: ScCHD-1 Enzyme Inhibition Assay. Note: in the data most compounds retested in dose-response had high values. As to conditions: 30 µM. The assay is classed as functional.

Protein translocase subunit SecA (Escherichia coli (strain K12)), sequence (P10408 whole entry): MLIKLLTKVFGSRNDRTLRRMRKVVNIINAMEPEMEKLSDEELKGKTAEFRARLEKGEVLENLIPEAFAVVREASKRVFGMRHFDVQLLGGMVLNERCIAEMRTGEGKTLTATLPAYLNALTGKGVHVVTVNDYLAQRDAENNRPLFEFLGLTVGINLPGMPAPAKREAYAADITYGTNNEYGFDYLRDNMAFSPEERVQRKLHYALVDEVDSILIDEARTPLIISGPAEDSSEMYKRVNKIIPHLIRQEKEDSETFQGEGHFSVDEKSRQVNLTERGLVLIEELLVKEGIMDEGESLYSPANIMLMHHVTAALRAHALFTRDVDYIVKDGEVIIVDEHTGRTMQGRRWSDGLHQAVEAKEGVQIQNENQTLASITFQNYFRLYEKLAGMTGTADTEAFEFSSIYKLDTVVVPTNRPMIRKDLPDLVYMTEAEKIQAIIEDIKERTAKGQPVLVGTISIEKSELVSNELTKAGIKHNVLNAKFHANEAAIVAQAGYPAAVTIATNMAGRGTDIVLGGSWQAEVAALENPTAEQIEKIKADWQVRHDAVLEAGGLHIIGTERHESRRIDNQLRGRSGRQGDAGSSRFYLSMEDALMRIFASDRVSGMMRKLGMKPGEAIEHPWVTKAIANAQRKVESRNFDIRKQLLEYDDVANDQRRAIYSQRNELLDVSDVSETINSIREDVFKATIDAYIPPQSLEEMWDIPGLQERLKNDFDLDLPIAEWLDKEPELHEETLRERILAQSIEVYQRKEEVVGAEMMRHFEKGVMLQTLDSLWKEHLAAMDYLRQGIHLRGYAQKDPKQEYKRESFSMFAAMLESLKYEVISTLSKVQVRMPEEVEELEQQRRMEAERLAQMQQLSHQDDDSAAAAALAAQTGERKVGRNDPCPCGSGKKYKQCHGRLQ
Chromo domain-containing protein 1 (Saccharomyces cerevisiae (strain ATCC 204508 / S288c) (Baker's yeast)), sequence (P32657 whole entry, the tested form may be a part): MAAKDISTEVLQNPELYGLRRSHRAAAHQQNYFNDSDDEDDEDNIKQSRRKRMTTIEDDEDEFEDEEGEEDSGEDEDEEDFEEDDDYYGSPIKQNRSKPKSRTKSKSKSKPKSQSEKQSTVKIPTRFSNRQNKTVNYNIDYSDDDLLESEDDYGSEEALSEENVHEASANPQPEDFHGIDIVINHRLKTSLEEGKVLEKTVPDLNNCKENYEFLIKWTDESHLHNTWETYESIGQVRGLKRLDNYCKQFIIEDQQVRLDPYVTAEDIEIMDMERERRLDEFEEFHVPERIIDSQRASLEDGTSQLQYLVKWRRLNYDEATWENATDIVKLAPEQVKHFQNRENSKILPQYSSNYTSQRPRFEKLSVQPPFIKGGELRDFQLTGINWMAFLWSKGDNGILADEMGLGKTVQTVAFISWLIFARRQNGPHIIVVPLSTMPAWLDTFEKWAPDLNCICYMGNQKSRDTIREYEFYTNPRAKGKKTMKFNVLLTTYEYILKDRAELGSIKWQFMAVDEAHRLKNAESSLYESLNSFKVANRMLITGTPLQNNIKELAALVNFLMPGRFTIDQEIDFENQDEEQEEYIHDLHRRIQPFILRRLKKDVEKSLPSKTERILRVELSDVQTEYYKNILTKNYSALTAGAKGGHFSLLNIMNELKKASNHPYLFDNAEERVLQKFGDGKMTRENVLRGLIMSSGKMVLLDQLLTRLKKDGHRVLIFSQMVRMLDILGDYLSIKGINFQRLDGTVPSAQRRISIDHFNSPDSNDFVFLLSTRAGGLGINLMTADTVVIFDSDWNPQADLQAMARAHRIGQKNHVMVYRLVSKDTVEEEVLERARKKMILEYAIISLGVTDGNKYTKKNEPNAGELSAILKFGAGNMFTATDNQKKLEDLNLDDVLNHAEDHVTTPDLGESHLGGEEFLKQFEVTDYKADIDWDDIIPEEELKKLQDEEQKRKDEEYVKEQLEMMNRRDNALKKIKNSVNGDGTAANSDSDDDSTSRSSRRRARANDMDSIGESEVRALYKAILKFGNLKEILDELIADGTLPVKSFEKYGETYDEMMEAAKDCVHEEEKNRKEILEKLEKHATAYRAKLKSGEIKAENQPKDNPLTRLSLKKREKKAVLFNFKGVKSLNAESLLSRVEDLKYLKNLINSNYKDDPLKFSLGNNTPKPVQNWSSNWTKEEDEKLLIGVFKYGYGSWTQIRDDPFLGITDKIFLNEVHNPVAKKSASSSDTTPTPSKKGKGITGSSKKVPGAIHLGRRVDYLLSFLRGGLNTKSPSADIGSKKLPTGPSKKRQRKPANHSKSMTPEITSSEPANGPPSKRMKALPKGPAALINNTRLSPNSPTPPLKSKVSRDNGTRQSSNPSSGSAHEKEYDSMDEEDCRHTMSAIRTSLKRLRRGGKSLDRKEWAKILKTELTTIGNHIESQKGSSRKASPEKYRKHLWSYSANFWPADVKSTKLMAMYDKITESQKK

`Cc1ccc(SCC2CNc3nc4ccccc4c(=O)n32)c(C)c1` (stereo not given): the Percent Effect in assay [1] stood at 0.606%; in [2], 22.1%; in assay [3], 23.4%; in the assay with Trypanosoma cruzi it was 0.375%; in assay [4], 5.94%; in [5], 12.4%. For the same compound, the Percent Effect in the assay filed under Homo sapiens was 29.8%; in assay [6], 6.76%; in [7], -2.5%; in assay [8] it was -2.7%.

Consider `CC(C)n1ccnc1CN1CCCN(C(=O)c2cc(Cl)c[nH]2)CC1`, for which the Percent Effect in [1] is -0.854%; in assay [2], 10.3%; in assay [3] it was -9.31%; with Trypanosoma cruzi it was -3.1%; in assay [4], 11.5%; in assay [5], 16.1%. Further, the Percent Effect in the assay filed under Homo sapiens is 10.8%; in assay [6] it was 6.22%; in assay [7], 18.1%; in assay [8] it was -3.25%.

In the case of `CCS(=O)(=O)N1CCC2(CC1)CN(Cc1ccccn1)C(=O)CO2`, the Percent Effect is 2.67% in [1]; 1.3% in assay [2]; 1.21% in assay [3]; -0.487% in the assay on Trypanosoma cruzi; 1.62% in assay [4]; 3.44% in [5]. The Percent Effect was -2.87% in the assay filed under Homo sapiens, -1.58% in assay [6], 0% in assay [7] and 2.48% in assay [8].

`CN1CCC/C1=N\S(=O)(=O)c1ccc(NC(=O)CCc2cccs2)cc1`: the Percent Effect in assay [1] was found to be 2.31%; in assay [2], 20.8%; in assay [3], 5.99%; in the assay with Trypanosoma cruzi, 2.05%; in assay [4], 12.1%; in assay [5], 5.79%. The Percent Effect in the assay filed under Homo sapiens was 16.7%; in [6], 7.84%; in assay [7], 28.2%; in assay [8] it was -8.39%.

`COCc1nc(C(=O)NS(=O)(=O)c2ccc(C)s2)cs1`: the Percent Effect in [1] is -1.18%; in [2], -5.13%; in assay [3] it was -1.4%; with Trypanosoma cruzi, -5.35%; in assay [4] it was 6.56%; in [5], -7.25%. Besides, the Percent Effect was 18.7% in the assay filed under Homo sapiens, 1.44% in assay [6], 1.21% in assay [7] and -0.772% in assay [8].

As for `O=C(c1cnco1)N1CCCC(Cc2nccs2)C1` (stereo not given), the Percent Effect in assay [1] was -3.28%; in assay [2], 14.7%; in [3], 5.58%; in the assay on Trypanosoma cruzi it was 0.395%; in assay [4], 4.87%; in assay [5] it was 19.1%. For the same compound, the Percent Effect is -17.7% in the assay listed under Homo sapiens, 7.41% in [6], 15% in [7] and -20.4% in assay [8].

In the case of `Clc1ccccc1-c1nc(CNC2CCc3ncnn3C2)cs1` (stereo not given), the Percent Effect in assay [1] is -0.994%; in assay [2], -12.8%; in assay [3], -3.7%; in the assay on Trypanosoma cruzi, 4.6%; in [4], 0.41%; in assay [5] it was -0.427%. For the same compound, the Percent Effect is -12% in the assay listed under Homo sapiens, 2.39% in [6], 1.21% in assay [7] and 6.45% in assay [8].

For `CNC(=O)COc1ccccc1CNC1CCc2ncnn2C1` (stereo not given), the Percent Effect in assay [1] is -1.08%; in assay [2] it was 2.56%; in [3] it was -25.1%; in the assay with Trypanosoma cruzi it was 6.67%; in [4], -1.23%; in assay [5], 18.7%. The Percent Effect in the assay filed under Homo sapiens came out at 13.3%; in assay [6] it was 6.22%; in assay [7] it was 20.5%; in assay [8], 44.8%.

Consider `CCc1nccn1C1CCCN(C(=O)Cc2ccc(OC)c(F)c2)C1` (stereo not given), for which the Percent Effect is -7.36% in assay [1]; 16% in assay [2]; 14.5% in [3]; -1.21% with Trypanosoma cruzi; 1.77% in assay [4]; 7.38% in assay [5]. Besides, the Percent Effect was 13% in the assay filed under Homo sapiens, 6.84% in assay [6], 10.3% in [7] and -9.19% in assay [8].

Consider `NC(=O)C1(CCCc2cccnc2)CCCN(c2ncccn2)C1` (stereo not given), for which the Percent Effect in [1] was -2.51%; in assay [2], 4%; in [3], 3.57%; with Trypanosoma cruzi, -3.16%; in assay [4], 0.885%; in [5] it was 3.61%. Also, the Percent Effect in the assay listed under Homo sapiens is 8.71%; in [6] it was 4.23%; in [7], 5%; in assay [8] it was -13%.

In the case of `Fc1ccc(-c2nnc(CN3CCn4c(nnc4C4CC4)C3)o2)cc1`, the Percent Effect was -4.82% in assay [1]; -18.7% in assay [2]; 2.87% in [3]; -3.81% in the assay with Trypanosoma cruzi; 1.77% in assay [4]; 3.99% in [5]. The Percent Effect in the assay filed under Homo sapiens was -0.798%; in assay [6] it was 10%; in assay [7], 15.4%; in assay [8], -6.37%.

In the case of `Cc1nc(CN(C)C2CCN(CCCOc3ccccc3)C2)no1` (stereo not given), the Percent Effect is 0.729% in assay [1]; 23.4% in assay [2]; -1.5% in [3]; 2.42% in the assay on Trypanosoma cruzi; -5.94% in assay [4]; 20.9% in assay [5]. For the same compound, the Percent Effect in the assay listed under Homo sapiens was 8.47%; in assay [6] it was 8.82%; in assay [7] it was 21.2%; in [8], -11.3%.

The values above are taken from ChEMBL document CHEMBL3988442, “University of Dundee, Small-Polar-MMV Screening Library” (2021).
